TDP-43 yeast inh = TDP-43 toxicity inhibition in yeast. TDP-43 expressing yeast growth rescue, BacTiter-Glo, 24 h. Potency, µM (top dose mostly 46.1 µM), inactives show at the highest dose growth rescue (activation), hits mostly activators. 1.8% of 410,000 active. AID 652104; further: % of control where 0% means no effect; nearly all actives have a fitted effect of over 50% in size
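Luminescence from BacTiter-Glo reports growth of TDP-43-expressing yeast after 24 hr at 30 deg C with compound. Cells were raffinose-pregrown to mid-log, then seeded in galactose medium at OD600=0.02.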
aSyn rescue = inhibitors of alpha-synuclein toxicity in yeast. Potency, µM (series often up to 46.1 µM), for the others: top-dose growth rescue (activation), actives largely listed as activators. AID 652106. 0.14% of 370,000 active. Yeast expressing alpha-synuclein, growth rescue, BacTiter-Glo, 24 h; further: % of control where 0% means no effect; nearly all actives have a fitted effect of over 65% in size
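Galactose-induced alpha-syn yeast (OD600=0.02, raffinose-pregrown) + pinned cpd, 24 hr, 30 deg C; growth by BacTiter-Glo luminescence. Growth restoration scores as activation.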
Abeta yeast res = A-beta toxicity reversal in yeast; yeast expressing A-beta42, growth rescue, OD600, 48 h; response scale: 0% DMSO, 100% iron-clioquinol control; Potency, µM (highest dose often 46.1 µM), most hits filed as activators; 0.063% of 410,000 active; further: nearly all actives have a fitted effect of over 55% in size
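Growth rescue measured by 600 nm absorbance after 48 h yeast culture at 30 C with compound. Values normalized between DMSO and an equimolar ferric chloride plus clioquinol control.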
FUS yeast rescue = suppressors of FUS proteinopathy in yeast; S. cerevisiae FUS-expressing, growth rescue, OD600, 24 h; Potency, µM (titrated, usually from 76.6 µM), hits mostly activators; 0.24% of 390,000 active;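 further: plate controls were DMSO vehicle for no effect and reference control for full effect; nearly all actives have a fitted effect of over 55% in size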
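Read-out: OD at 600 nm after 24hr at 30C, reporting rescue of FUS-induced yeast toxicity. Cells at OD 0.005 in galactose (2%) minimal medium; compounds tested in a dilution series; CP55940 titration from 92uM final as control.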
Active calls of the source: *. Sampled rows, rich in hits. Any-hit rate of the full collection: about 2.1%. The call rests on the fitted dose curve; in most records, active means well fitted curve in the direction sought with a large enough effect; inconclusive means small, poorly fitted or top-dose-only effect, or another doubt; inactive means no such curve, though single readings can be large; an effect the other way counts as inactive or inconclusive. Potency means the concentration at half of the fitted maximal effect.

How did CCCCC(=O)OC1=C(C(=O)c2ccccc2)N(CC)S(=O)(=O)c2ccccc21 do in these assays?
TDP-43 yeast inh: 16µM*; Abeta yeast res: inactive; FUS yeast rescue: inactive

What do the screens show for `Cc1ccc(C)c(CN2C(=O)c3ccccc3S(=O)c3ccc(C(=O)NCc4ccco4)cc32)c1` (stereo unspecified)?
TDP-43 yeast inh: 12%; Abeta yeast res: inactive; FUS yeast rescue: inactive

How did COc1cccc(C(O)c2nc(-c3cccc(C(F)(F)F)c3)cs2)c1 (stereo unspecified) do in these assays?
TDP-43 yeast inh: 22µM*; aSyn rescue: 3%; Abeta yeast res: inactive; FUS yeast rescue: inactive

What do the screens show for `COc1ccccc1C/C(N)=N/OC(=O)COc1cccc2ccccc12`?
TDP-43 yeast inh: 0%; aSyn rescue: 9%; Abeta yeast res: inactive; FUS yeast rescue: inactive

Results for O=C(OCC#CCSc1nnc(-c2ccc3ccccc3c2)o1)c1cccs1 ?
FUS yeast rescue: inactive

How did COc1ccc(NC(=O)NNC(=O)CCn2nc(C)c([N+](=O)[O-])c2C)cc1OC do in these assays?
FUS yeast rescue: inactive

Results for CCOc1ccc(/C=C/c2ccc3ccccc3[n+]2C)cc1OCC ?
aSyn rescue: -2%

What do the screens show for `O=C(Cc1ccc([N+](=O)[O-])cc1)c1ccc(O)cc1O`?
TDP-43 yeast inh: 16µM*; aSyn rescue: -9%; Abeta yeast res: inactive; FUS yeast rescue: inactive

Results for COc1cc(N(C)C)c(OC)cc1/C=C/c1ccnc2ccccc12 ?
aSyn rescue: -15%

How did O=C(CC1C(=O)N(c2ccccc2)C(=O)N1Cc1ccc(F)cc1)Nc1cccc(F)c1 (stereo unspecified) do in these assays?
TDP-43 yeast inh: 2%; Abeta yeast res: inactive; FUS yeast rescue: inactive

What do the screens show for `CCCCC(CC)CNC(=O)c1ccc(Cn2c(=O)[nH]c3cc(OC)c(OC)cc3c2=O)cc1` (stereo unspecified)?
TDP-43 yeast inh: 2%; Abeta yeast res: inactive; FUS yeast rescue: inactive

How did CCc1c(C)nc2nncn2c1NCc1ccc(OC)cc1 do in these assays?
TDP-43 yeast inh: 27%; Abeta yeast res: inactive; FUS yeast rescue: inactive

What do the screens show for `Cc1ccc2ccc(C(Nc3ccccc3)c3ccccc3)c(O)c2n1` (stereo unspecified)?
TDP-43 yeast inh: inconclusive; aSyn rescue: inconclusive; Abeta yeast res: inconclusive; FUS yeast rescue: inactive

Results for NC(=S)Nc1cccc2cc3ccccc3cc12 ?
TDP-43 yeast inh: inconclusive; aSyn rescue: -24%; Abeta yeast res: inactive; FUS yeast rescue: inactive

What do the screens show for `COc1ccc(-c2csc(N3CCN(C(=O)c4ccccc4)CC3)n2)cc1`?
TDP-43 yeast inh: inconclusive; aSyn rescue: 3%; Abeta yeast res: inactive; FUS yeast rescue: inactive

How did O=C1N(Cc2ccccc2)c2ccccc2C1(O)c1c[nH]c2ccccc12 (stereo unspecified) do in these assays?
TDP-43 yeast inh: 12%; Abeta yeast res: inactive; FUS yeast rescue: inactive

How did Cc1cccc(N(CC(=O)NCCSCc2ccc(Cl)cc2)S(C)(=O)=O)c1C do in these assays?
TDP-43 yeast inh: 16µM*; Abeta yeast res: inconclusive; FUS yeast rescue: inactive

What do the screens show for `O=c1c(-c2cc3ccccc3[nH]2)nc2ccccc2n1C(CCc1ccccc1)c1nc2ccccc2[nH]1` (stereo unspecified)?
TDP-43 yeast inh: inconclusive; aSyn rescue: 29%; Abeta yeast res: inconclusive; FUS yeast rescue: inconclusive

What do the screens show for `Cc1ncoc1C(=O)N1CCCC(C(=O)c2ccc(Oc3ccccc3)cc2)C1` (stereo unspecified)?
TDP-43 yeast inh: -4%; aSyn rescue: -21%; Abeta yeast res: inactive; FUS yeast rescue: inactive

Results for CCCCN(C)C(=O)c1cc2cc3cc(OC)ccc3nc2o1 ?
TDP-43 yeast inh: inconclusive; aSyn rescue: 4%; Abeta yeast res: inactive; FUS yeast rescue: inactive

How did Cc1ccc(CSc2nc3ccsc3c(=O)n2Cc2ccccn2)cc1 do in these assays?
TDP-43 yeast inh: 35µM*; aSyn rescue: 3%; Abeta yeast res: inactive

Results for O=c1cc2nc(-c3ccccc3F)nc(SCc3ccc(Br)cc3)n2[nH]1 ?
TDP-43 yeast inh: 5%; Abeta yeast res: inactive; FUS yeast rescue: inactive

How did Cc1ccc2onc(CC(=O)Nc3cc(F)ccc3F)c2c1 do in these assays?
TDP-43 yeast inh: 10µM*; Abeta yeast res: inactive; FUS yeast rescue: inactive

Results for COc1cccc2c1C(=O)/C(=C/c1ccc(N(C)C)cc1)C2 ?
aSyn rescue: -18%

Results for Cc1ccc(NC(=O)c2cc(C)n(-c3ccccc3)c2C)cc1 ?
TDP-43 yeast inh: 25µM*; aSyn rescue: -15%; Abeta yeast res: inactive; FUS yeast rescue: inactive

Results for COc1ccc(CNC(=O)c2cc(-c3cccs3)on2)cc1 ?
TDP-43 yeast inh: 5.6µM*; aSyn rescue: -4%; Abeta yeast res: inactive; FUS yeast rescue: inactive

How did COc1cccc(C(=O)NC2CCN(C(=O)N3c4ccccc4Sc4ccccc43)CC2)c1 do in these assays?
TDP-43 yeast inh: inconclusive; aSyn rescue: -14%; Abeta yeast res: inactive; FUS yeast rescue: inconclusive

How did O=C(C1COc2ccccc2O1)N1CCN(c2nc3ccccc3s2)CC1 (stereo unspecified) do in these assays?
TDP-43 yeast inh: 11µM*; aSyn rescue: 7%; Abeta yeast res: inactive; FUS yeast rescue: inactive

How did O=S(=O)(Nc1ccc2c(c1)OCCO2)c1ccc2oc3ccccc3c2c1 do in these assays?
TDP-43 yeast inh: inconclusive; aSyn rescue: 25µM*; Abeta yeast res: inactive; FUS yeast rescue: inactive

Results for Nc1nc(-c2cc(Cl)cc(Cl)c2OC(F)F)cs1 ?
TDP-43 yeast inh: 16µM*; aSyn rescue: 2%; Abeta yeast res: inactive; FUS yeast rescue: inactive

What do the screens show for `CC(NC(=S)NCc1ccc(F)cc1)C12CC3CC(CC(C3)C1)C2` (stereo unspecified)?
TDP-43 yeast inh: -6%; aSyn rescue: 3%; Abeta yeast res: 5.6µM*; FUS yeast rescue: inactive

What do the screens show for `CCc1ccccc1NC(=S)NCCSc1ccc(Cl)cc1`?
TDP-43 yeast inh: 13µM*; aSyn rescue: -8%; Abeta yeast res: inactive; FUS yeast rescue: inactive

Results for Cc1ccc(OCCSc2nc(N)cc(N)n2)cc1 ?
TDP-43 yeast inh: -20%; aSyn rescue: -17%; Abeta yeast res: inactive; FUS yeast rescue: inactive

Results for COC1CCN(C(=O)c2cc(COc3cc(C)ccc3C)on2)CC1 ?
TDP-43 yeast inh: 0%; aSyn rescue: 1%; Abeta yeast res: inactive; FUS yeast rescue: inactive

How did COc1ccc(OC)c(NC(=O)CSc2ccc(-c3ccco3)nn2)c1 do in these assays?
TDP-43 yeast inh: 20µM*; aSyn rescue: -7%; Abeta yeast res: inactive; FUS yeast rescue: inactive

What do the screens show for `Cc1cccc(CNC(=O)C2CCN(S(=O)(=O)c3ccc4c(c3)CCCN4C(=O)C3CCC3)CC2)c1`?
TDP-43 yeast inh: 3%; Abeta yeast res: inactive; FUS yeast rescue: 28µM*

Results for Cc1c(C(=O)NCCc2ccc(Cl)cc2)sc2nc3n(c(=O)c12)CCCC3 ?
TDP-43 yeast inh: 18µM*; Abeta yeast res: inactive; FUS yeast rescue: inconclusive

How did COc1cccc2c1C(=N)c1c(O)c3c(c(O)c1C2=O)CC(O)(C(C)=O)CC3OC1CC(N)C(O)C(C)O1 (stereo unspecified) do in these assays?
TDP-43 yeast inh: -63%; aSyn rescue: -39%; Abeta yeast res: inactive

Results for COc1cccc(C(=O)NCCSCc2c(F)cccc2Cl)c1 ?
TDP-43 yeast inh: 11µM*; aSyn rescue: 13%; Abeta yeast res: inactive; FUS yeast rescue: inactive

High-throughput results from PubChem.
